Laboratory results taken from PubChem BioAssay (Tox21).
Values joined by “and” are separate entries in the source; they are usually repeats but may differ in a detail not shown here. Identical values can stand only once. Records with an inconclusive call do not appear. Entries that show only a call come without a potency. The source holds several records for some structures; these can differ, active in one and inactive in another. Active and inactive are the calls of the source. Unless noted, calls follow the shape of the dose curve; as a rule, active = well fitted curve in the direction sought with a large enough effect in the repeat runs; inconclusive = weak or mixed curves; inactive = no such curve, though single readings can be large; an effect the other way counts as inactive or inconclusive.

Columns and labels:
[1] = qHTS assay to identify small molecule antagonists of the glucocorticoid receptor (GR) signaling pathway - cell viability counter screen (AID 720693); also: nearly all actives have a fitted effect of over 55% in size
[2] = qHTS assay for identifying genotoxic compounds that show differential cytotoxicity against isogenic chicken DT40 cell lines with known DNA damage response pathways - wild type cell line (AID 743012); also: nearly all actives have a fitted effect of over 60% in size; also: potency is read from the fitted curve at half-maximal effect
Method in brief: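 Quantitative HTS on parental DT40 cells: 40 h compound treatment at 37 C/5% CO2, with viability then determined by CellTiter-Glo luminescence. Values serve as the DNA repair-proficient reference for differential cytotoxicity.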

[3] = qHTS assay for identifying genotoxic compounds that show differential cytotoxicity against isogenic chicken DT40 cell lines with known DNA damage response pathways - Rev3 mutant cell line (AID 743014); also: nearly all actives have a fitted effect of over 55% in size; also: potency is read from the fitted curve at half-maximal effect
[4] = qHTS assay for identifying genotoxic compounds that show differential cytotoxicity against isogenic chicken DT40 cell lines with known DNA damage response pathways - Rad54/Ku70 mutant cell line (AID 743015); also: nearly all actives have a fitted effect of over 60% in size; also: potency is read from the fitted curve at half-maximal effect
[5] = qHTS assay to identify small molecule antagonists of the androgen receptor (AR) signaling pathway - cell viability counter screen (AID 743033; also: nearly all actives have a fitted effect of over 45% in size)
[6] = qHTS assay to identify small molecule antagonists of the androgen receptor (AR) signaling pathway using the MDA cell line - cell viability counter screen (AID 743041; also: nearly all actives have a fitted effect of over 45% in size)
Method in brief: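 Same-well cytotoxicity was assessed by CellTiter-Fluor in MDA-kb2 AR-luc cells after 16 h of compound treatment under R1881 agonism.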

[7] = qHTS assay to identify small molecule antagonists of the thyroid receptor (TR) signaling pathway - cell viability counter screen (AID 743064); also: nearly all actives have a fitted effect of over 50% in size
Method in brief: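 Fluorescence from CellTiter-Fluor, added after 23.5 h exposure at 37 °C, reported viability of GH3.TRE-Luc cells co-treated with compound and 1 nM T3. Measured in the same wells as the luciferase TR readout.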

[8] = qHTS assay to identify small molecule antagonists of the thyroid receptor (TR) signaling pathway (AID 743065); also: series mostly up to about 70 µM; nearly all actives have a fitted effect of over 55% in size
Method in brief: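 GH3.TRE-Luc rat pituitary cells (two TREs driving luciferase) were dosed with compound, then stimulated with 1 nM T3 (final) for 23.5 h at 37 C. ONE-Glo luminescence was the read-out, with CellTiter-Fluor fluorescence as the cytotoxicity counter-screen.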

[9] = tested on: thyroid hormone receptor (rat, GH3 cells); test: qHTS assay to identify small molecule agonists of the thyroid receptor (TR) signaling pathway (AID 743066; calls by dose curve)
[10] = biological target: Estrogen receptor (Homo sapiens) (UniProt P03372); test: qHTS assay to identify small molecule antagonists of the estrogen receptor alpha (ER-alpha) signaling pathway (AID 743069; active = well fitted curve in the direction sought with a large enough effect in the signal ratio in the repeat runs, not every such curve was filed as active; the % refers to the signal ratio)
Chain of Estrogen receptor (Homo sapiens) (P03372 whole entry, looked up): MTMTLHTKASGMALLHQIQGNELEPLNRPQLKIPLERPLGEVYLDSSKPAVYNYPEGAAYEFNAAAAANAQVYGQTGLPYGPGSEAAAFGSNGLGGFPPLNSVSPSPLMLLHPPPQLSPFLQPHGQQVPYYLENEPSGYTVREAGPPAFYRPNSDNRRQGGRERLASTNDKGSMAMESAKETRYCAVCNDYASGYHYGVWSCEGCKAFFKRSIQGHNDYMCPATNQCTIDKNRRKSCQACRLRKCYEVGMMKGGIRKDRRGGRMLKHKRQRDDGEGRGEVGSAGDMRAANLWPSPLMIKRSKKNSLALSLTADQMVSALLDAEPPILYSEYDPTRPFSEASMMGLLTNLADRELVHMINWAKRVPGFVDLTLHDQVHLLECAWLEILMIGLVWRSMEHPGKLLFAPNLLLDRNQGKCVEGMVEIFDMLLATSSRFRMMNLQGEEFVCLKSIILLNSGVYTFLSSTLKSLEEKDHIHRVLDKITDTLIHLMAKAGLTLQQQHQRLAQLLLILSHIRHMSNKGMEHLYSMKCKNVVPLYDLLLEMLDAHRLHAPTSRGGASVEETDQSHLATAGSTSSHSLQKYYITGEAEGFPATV
Method in brief: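 Reporter cells (ER-alpha-bla, HEK293 background) are conditioned overnight in stripped-serum medium (2% charcoal-stripped FBS). Compound and 17beta-estradiol exposure runs 18 hr at 37C, 5% CO2.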

[11] = qHTS assay to identify small molecule antagonists of the estrogen receptor alpha (ER-alpha) signaling pathway - cell viability counter screen (AID 743074; calls by dose curve;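 also: HEK293 cells carrying ER-alpha-UAS-bla reporter stimulated with 17beta-estradiol; nearly all actives have a fitted effect of over 45% in size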)
[12] = biological target: Estrogen receptor (Homo sapiens) (UniProt P03372); test: qHTS assay to identify small molecule agonists of the estrogen receptor alpha (ER-alpha) signaling pathway (AID 743075; calls by dose curve;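 also: HEK293 GripTite cells with ER-alpha and UAS-driven beta-lactamase reporter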; also: potency is read from the fitted curve at half-maximal effect)
[13] = biological target: Estrogen receptor (Homo sapiens) (UniProt P03372); test: qHTS assay to identify small molecule agonists of the estrogen receptor alpha (ER-alpha) signaling pathway using the BG1 cell line (AID 743079); also: nearly all actives have a fitted effect of over 20% in size; also: potency is read from the fitted curve at half-maximal effect
[14] = qHTS assay to identify small molecule antagonists of the estrogen receptor alpha (ER-alpha) signaling pathway using the BG1 cell line (AID 743080; calls by dose curve;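 also: BG1 cells stimulated with 17beta-estradiol alongside compound; series mostly up to about 70 µM; nearly all actives have a fitted effect of over 25% in size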)
Method in brief: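 After 5 days in phenol-red-free 10% charcoal-stripped FBS medium, BG1-Luc-4E2 cells were seeded, left 24 h at 37 C, co-treated with compounds and 17beta-estradiol for 21.5 h, then assayed for viability and luciferase.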

[15] = qHTS assay to identify small molecule antagonists of the estrogen receptor alpha (ER-alpha) signaling pathway using the BG1 cell line - cell viability counter screen (AID 743081);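 also: compound given together with 17beta-estradiol as the ER stimulus; series mostly up to about 70 µM; nearly all actives have a fitted effect of over 45% in size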
Aromatase (Homo sapiens) = Aromatase (Homo sapiens) (UniProt P11511); test: qHTS assay to identify aromatase inhibitors (AID 743083); also: series mostly up to about 70 µM; nearly all actives have a fitted effect of over 55% in size
Chain of Aromatase (Homo sapiens) (P11511 whole entry, looked up): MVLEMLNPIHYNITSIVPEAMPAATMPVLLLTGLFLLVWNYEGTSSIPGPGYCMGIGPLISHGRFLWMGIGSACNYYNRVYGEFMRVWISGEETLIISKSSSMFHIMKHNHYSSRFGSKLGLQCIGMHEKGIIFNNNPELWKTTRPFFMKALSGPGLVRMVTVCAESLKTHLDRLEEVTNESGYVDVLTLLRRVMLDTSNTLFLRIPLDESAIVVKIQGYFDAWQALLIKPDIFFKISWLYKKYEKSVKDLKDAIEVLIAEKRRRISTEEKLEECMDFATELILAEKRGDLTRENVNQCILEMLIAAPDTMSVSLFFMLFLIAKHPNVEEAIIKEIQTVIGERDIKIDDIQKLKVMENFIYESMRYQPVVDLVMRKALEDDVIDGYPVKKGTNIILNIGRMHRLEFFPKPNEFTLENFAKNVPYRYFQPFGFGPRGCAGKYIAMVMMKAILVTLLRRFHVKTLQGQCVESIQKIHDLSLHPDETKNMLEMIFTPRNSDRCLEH

In the case of `CCOC(=O)C(C)(C)Oc1ccc(Cl)cc1`, the Potency [1] is reported as “inactive”, the Potency [2] is reported as “inactive” and the Potency [3] is reported as “inactive”. The Potency [4] was “inactive”, the outcome [5] was “inactive” and the Potency [6] was “inactive”. For the same compound, the Potency [7] was “inactive”, the Potency [8] was “inactive” and the outcome [9] was “inactive”. The Potency [10] was “inactive”, the outcome [11] was “inactive” and the Potency [12] was “inactive”. The Potency [13] was 26.6 µM (active) and inactive, the Potency [14] was “inactive” and the Potency [15] was “inactive”. For the same compound, the Potency (Aromatase (Homo sapiens)) was “inactive”.
In the case of `OC[C@@H](O)[C@@H](O)[C@H](O)[C@H](O)CO`, the Potency [1] is reported as “inactive”, the Potency [2] is reported as “inactive” and the Potency [3] is reported as “inactive”. The Potency [4] was “inactive”, the outcome [5] was “inactive” and the Potency [6] was “inactive”. The Potency [7] was “inactive”, the outcome [9] was “inactive” and the Potency [10] was “inactive”. For the same compound, the outcome [11] was “inactive”, the Potency [12] was “inactive” and the Potency [13] was “inactive”. For the same compound, the Potency [14] was “inactive”, the Potency [15] was “inactive” and the Potency (Aromatase (Homo sapiens)) was “inactive”.
For `Cc1c(N(C)C)c(=O)n(-c2ccccc2)n1C`, the Potency [1] was “inactive”, the Potency [2] was “inactive” and the Potency [3] was “inactive”. For the same compound, the Potency [4] was “inactive”, the outcome [5] was “inactive” and the Potency [6] was “inactive”. For the same compound, the Potency [7] was “inactive”, the outcome [9] was “inactive” and the Potency [10] was “inactive”. The outcome [11] was “inactive”, the Potency [12] was “inactive” and the Potency [13] was “inactive”. For the same compound, the Potency [14] was “inactive”, the Potency [15] was “inactive” and the Potency (Aromatase (Homo sapiens)) was “inactive”.
With `O=C(OCc1ccccc1)c1ccccc1` the Potency [1] was “inactive”, the Potency [2] was “inactive” and the Potency [3] was “inactive”. For the same compound, the Potency [4] was “inactive”, the outcome [5] was “inactive” and the Potency [6] was “inactive”. The Potency [7] was “inactive”, the Potency [8] was “inactive” and the outcome [9] was “inactive”. For the same compound, the outcome [11] was “inactive”, the Potency [15] was “inactive” and the Potency (Aromatase (Homo sapiens)) was “inactive”.
In the case of `Cc1cnc(NC(=O)C2=C(O)c3ccccc3S(=O)(=O)N2C)s1`, the Potency [1] is reported as “inactive”, the Potency [2] is reported as 26.6 µM (active) and inactive and 6.86 µM (active) and the Potency [3] is reported as “inactive and 27.4 µM (active) and 8.63 µM (active)”. For the same compound, the Potency [4] was “inactive and 27.3 µM (active)”, the outcome [5] was “inactive” and the Potency [6] was “inactive”. For the same compound, the Potency [7] was “inactive”, the outcome [9] was “inactive” and the Potency [10] was “inactive”. For the same compound, the outcome [11] was “inactive”, the Potency [12] was “inactive” and the Potency [13] was “inactive and 21.1 µM (active)”. For the same compound, the Potency [14] was “inactive”, the Potency [15] was “inactive” and the Potency (Aromatase (Homo sapiens)) was “inactive”.
In the case of `Nc1cccc(N)c1`, the Potency [1] is reported as “inactive”, the Potency [2] is reported as “inactive” and the Potency [3] is reported as 17.2 µM (active) and inactive. The Potency [4] was 61 µM (active) and inactive, the outcome [5] was “inactive” and the Potency [6] was “inactive”. The Potency [7] was “inactive”, the Potency [8] was “inactive” and the outcome [9] was “inactive”. For the same compound, the outcome [11] was “inactive”, the Potency [15] was “inactive” and the Potency (Aromatase (Homo sapiens)) was “inactive”.
With `C1CNCCN1` the Potency [1] was “inactive”, the Potency [2] was “inactive” and the Potency [3] was “inactive and 62.9 µM (active)”. For the same compound, the Potency [4] was “inactive and 62.9 µM (active)”, the outcome [5] was “inactive” and the Potency [6] was “inactive”. The Potency [7] was “inactive”, the Potency [8] was “inactive” and the outcome [9] was “inactive”. The Potency [10] was “inactive”, the outcome [11] was “inactive” and the Potency [12] was “inactive”. For the same compound, the Potency [13] was “inactive and 68 µM (active)”, the Potency [14] was “inactive” and the Potency [15] was “inactive”. For the same compound, the Potency (Aromatase (Homo sapiens)) was “inactive”.
In the case of `C=C(C)C(N)=O`, the Potency [1] is reported as “inactive”, the Potency [2] is reported as “inactive” and the Potency [3] is reported as “inactive”. The Potency [4] was “inactive”, the outcome [5] was “inactive” and the Potency [6] was “inactive”. The Potency [7] was “inactive”, the Potency [8] was “inactive” and the outcome [9] was “inactive”. The Potency [10] was “inactive”, the outcome [11] was “inactive” and the Potency [12] was “inactive”. The Potency [13] was “inactive”, the Potency [14] was “inactive” and the Potency [15] was “inactive”. For the same compound, the Potency (Aromatase (Homo sapiens)) was “inactive”.
In the case of `CCCCNC(=O)NS(=O)(=O)c1ccc(N)cc1`, the Potency [1] is reported as “inactive”, the Potency [2] is reported as “inactive” and the Potency [3] is reported as “inactive”. The Potency [4] was “inactive”, the outcome [5] was “inactive” and the Potency [6] was “inactive”. The Potency [7] was “inactive”, the Potency [8] was “inactive” and the outcome [9] was “inactive”. For the same compound, the outcome [11] was “inactive”, the Potency [15] was “inactive” and the Potency (Aromatase (Homo sapiens)) was “inactive”.
In the case of `CC(=O)OC/C=C(C)/C=C/C=C(C)/C=C/C1=C(C)CCCC1(C)C`, the Potency [1] is reported as “inactive”, the Potency [2] is reported as 61.1 µM (active) and the Potency [3] is reported as “inactive and 59.6 µM (active) and 54.5 µM (active)”. The Potency [4] was 47.4 µM (active) and 30.6 µM (active), the outcome [5] was “inactive” and the Potency [6] was “inactive”. The Potency [7] was “inactive”, the Potency [8] was “inactive” and the outcome [9] was “inactive”. For the same compound, the Potency [10] was “inactive”, the outcome [11] was “inactive” and the Potency [12] was “inactive and 33.8 µM [activator] (active)”. The Potency [13] was “inactive”, the Potency [14] was “inactive” and the Potency [15] was “inactive”. For the same compound, the Potency (Aromatase (Homo sapiens)) was “inactive”.
With `Cc1c(N(C)CS(=O)(=O)O)c(=O)n(-c2ccccc2)n1C` the Potency [1] was “inactive”, the Potency [2] was “inactive” and the Potency [3] was “inactive”. For the same compound, the Potency [4] was “inactive”, the outcome [5] was “inactive” and the Potency [6] was “inactive”. For the same compound, the Potency [7] was “inactive”, the Potency [8] was “inactive” and the outcome [9] was “inactive”. The outcome [11] was “inactive”, the Potency [15] was “inactive” and the Potency (Aromatase (Homo sapiens)) was “inactive”.
In the case of `CCCCCCCCCCCCCCCCCC(=O)OCC(O)CO` (stereo not given), the Potency [1] is reported as “inactive”, the Potency [2] is reported as “inactive” and the Potency [3] is reported as “inactive”. The Potency [4] was “inactive”, the outcome [5] was “inactive” and the Potency [6] was “inactive”. For the same compound, the Potency [7] was “inactive”, the Potency [8] was “inactive” and the outcome [9] was “inactive”. For the same compound, the Potency [10] was “inactive”, the outcome [11] was “inactive” and the Potency [12] was “inactive”. The Potency [13] was “inactive”, the Potency [14] was “inactive” and the Potency [15] was “inactive”. For the same compound, the Potency (Aromatase (Homo sapiens)) was “inactive”.
With `CCn1cc(C(=O)O)c(=O)c2ccc(C)nc21` the Potency [1] was “inactive”, the Potency [2] was “inactive” and the Potency [3] was “inactive”. For the same compound, the Potency [4] was “inactive”, the outcome [5] was “inactive” and the Potency [6] was “inactive”. For the same compound, the Potency [7] was “inactive”, the Potency [8] was “inactive” and the outcome [9] was “inactive”. For the same compound, the Potency [10] was “inactive”, the outcome [11] was “inactive” and the Potency [12] was “inactive”. For the same compound, the Potency [13] was “inactive”, the Potency [14] was “inactive” and the Potency [15] was “inactive”. For the same compound, the Potency (Aromatase (Homo sapiens)) was “inactive”.
In the case of `COc1ccccc1NC(=O)CC(C)=O`, the Potency [1] is reported as “inactive”, the Potency [2] is reported as “inactive” and the Potency [3] is reported as “inactive”. For the same compound, the Potency [4] was “inactive”, the outcome [5] was “inactive” and the Potency [6] was “inactive”. For the same compound, the Potency [7] was “inactive”, the Potency [8] was “inactive” and the outcome [9] was “inactive”. For the same compound, the Potency [10] was “inactive”, the Potency [12] was “inactive” and the Potency [13] was “inactive”. For the same compound, the Potency [14] was “inactive”, the Potency [15] was “inactive” and the Potency (Aromatase (Homo sapiens)) was “inactive”.
In the case of `CCCCOCCOCCOC(C)=O`, the Potency [1] is reported as “inactive”, the Potency [2] is reported as “inactive” and the Potency [3] is reported as “inactive”. The Potency [4] was “inactive”, the outcome [5] was “inactive” and the Potency [6] was “inactive”. For the same compound, the Potency [7] was “inactive”, the Potency [8] was “inactive” and the outcome [9] was “inactive”. The Potency [10] was “inactive”, the outcome [11] was “inactive” and the Potency [12] was “inactive”. The Potency [13] was “inactive”, the Potency [14] was “inactive” and the Potency [15] was “inactive”. For the same compound, the Potency (Aromatase (Homo sapiens)) was “inactive”.
In the case of `C[C@]12C=CC(=O)C=C1CC[C@@H]1[C@@H]2C(=O)C[C@@]2(C)[C@H]1CC[C@]2(O)C(=O)CO`, the Potency [1] is reported as “inactive”, the Potency [2] is reported as “inactive” and the Potency [3] is reported as “inactive and 4.86 µM (active)”. For the same compound, the Potency [4] was “inactive”, the outcome [5] was “inactive” and the Potency [6] was “inactive”. For the same compound, the Potency [7] was “inactive”, the outcome [9] was “inactive” and the Potency [10] was “inactive”. For the same compound, the outcome [11] was “inactive”, the Potency [12] was “inactive” and the Potency [13] was “inactive and 54.5 µM (active)”. The Potency [14] was “inactive”, the Potency [15] was “inactive” and the Potency (Aromatase (Homo sapiens)) was “inactive”.
